Results published in ChEMBL document CHEMBL3988442, “University of Dundee, Small-Polar-MMV Screening Library” (2021).
The whole screen tested about 48,000 compounds, of which about 13,000 (27%) showed an effect of 50% or more. Some of the results follow.

The compounds below were run on Wolbachia pipientis (assay: Anti-Wolbachia Cell-Based Screen). Details: 5 µM.
Type: functional
Design: scale not given: in the data most compounds retested in dose-response had high values

Compound | Percent Effect [%]
CC(C)CCN(C)Cn1ncc2cn(-c3ccccc3)nc2c1=O | 5.11
O=C(c1n[nH]c2ccccc12)N1CCCC1c1noc(C2CC2)n1 (centres undefined) | -5.823
CC(C)c1nc(C2CCCN(C(=O)CCc3cscn3)C2)no1 (centres undefined) | 114.7
CCn1nc(C)c(CCN2CC3(CCOC3)CCC2=O)c1C (centres undefined) | -24.96
CN(C)c1cncc(C2CCN(C(=O)CO)CC2)n1 | -8.172
Cc1cc(C)n(C2CCCN(C(=O)c3ccc(NC4CC4)nc3)C2)n1 (centres undefined) | -9.75
CCOCCOCc1cccc(CNc2cncc(-n3cccn3)n2)c1 | 5.599
CCn1ccnc1CN(C)CC1CCCN1c1cccnn1 (centres undefined) | 7.087
CCc1cn[nH]c1C1CCN(C(=O)c2cc(C(C)=O)c(C)[nH]c2=O)CC1 | 3.575
COCCN(C(=O)c1ccn(-c2ccc(OC)cc2)n1)C(C)C(N)=O (centres undefined) | 143
CN(Cc1cnn(C)c1)C(=O)C1COCC(=O)N1Cc1ccccc1 (centres undefined) | 16.93
Cc1cccc(-c2nc(CNC3CCc4nc(C)nn4C3)no2)c1 (centres undefined) | 111
Cc1oc(-c2ccccc2)nc1C(=O)NC1=NCCS1 | -10.94
Cc1ccc(-c2ccc(=O)n(CC(=O)Nc3nccs3)n2)cc1 | 124.1
Cc1ccc(-c2c[nH]c([C@@H]3COCCN3Cc3ncc[nH]3)n2)cc1 | 0.7932
CN(C)C(=O)CO[C@H]1CN(Cc2ccc(F)cc2)[C@@H]2CCCO[C@H]12.O=C(O)C(F)(F)F | -2.214
CCS(=O)(=O)CC(C)N(C)C(=O)COc1ccccc1C#N (centres undefined) | 95.28
O=C1CSCN1CC(=O)N1CCCC1c1nc2ccccc2s1 (centres undefined) | -3.784
CCC(NC(=O)c1cc(CC(C)C)nn1C)c1cccc(C)n1 (centres undefined) | -23.09
O=C(C1CCC1)N1CCN(c2snc3ccccc23)CC1 | 4.764
Cn1cccc1C(=O)N1CCc2ccc(=O)n(C)c2CC1 | 85.33
CNc1oc(-c2ccc(OC)c(S(=O)(=O)N3CCCCC3)c2)nc1C#N | -6.371
Cc1cc(CC2COc3ccccc3C2)cnc1N (centres undefined) | -19.29

Compound | Percent Effect [%]
Cc1nc(C)c(CC(=O)N2C[C@H]3CC[C@@H]2CN(C(=O)N(C)C)C3)c(=O)[nH]1 | -5.688
CNC(=O)c1cc2c(nc1NC(C)C)CCNCC2 | 9.833
Cn1ccnc1COc1ccc(CSc2nncn2C2CC2)cc1 | -10.32
CN(Cc1cnc(C(C)(C)C)nc1)Cc1nc2ccc(F)cc2[nH]1 | 92.92
CC(NC(=O)c1ccc2c(c1)COC2)c1cccc(N2CCOC2=O)c1 (centres undefined) | -4.788
COc1ccc(-n2ccc(C(=O)NCCN3CCCCCC3)n2)cc1 | 92.28
N#Cc1cc2c(=O)n(CC(O)c3cccc(O)c3)ccc2[nH]c1=O (centres undefined) | -10.2
Cn1cncc1C(=O)N1CCCC(c2ccn[nH]2)C1 (centres undefined) | 108.7
NC(=O)C1(c2cnccn2)CCCN1Cc1ccc(Cl)c(F)c1 (centres undefined) | 137
O=C(O)C(F)(F)F.c1csc(CN2C[C@@H](n3cccn3)[C@H]3OCCC[C@H]32)c1 | 9.631
Cc1occc1C(=O)N1C[C@@H]2OCCN(c3ncccn3)[C@@H]2C1.O=C(O)C(F)(F)F | 117.5
CC(NC1CCN(C(=O)C2CCCCC2)CC1)c1nccs1 (centres undefined) | -8.519
CS(=O)(=O)Nc1cccc(CNC(=O)CCNC(=O)c2cccs2)c1 | 4.351
COc1ccc(CN(C)c2ccc(-c3nccn3C)nn2)cc1OC | -9.583
Cc1cccc(-c2noc([C@@H]3C[C@@H](O)CN3C3CCOCC3)n2)c1 | -7.928
CC(C)CC(NC(=O)c1ccc[nH]1)C(=O)N1CCC(CO)CC1 (centres undefined) | 4.263
CNc1snc(C)c1C(=O)NC(C)CC(=O)c1cccs1 (centres undefined) | 87.28
CC(C)(C)NC(=O)COc1ccc(Oc2ccccn2)cc1 | -9.446
O=C(O)C(F)(F)F.O=C(O)C(F)(F)F.O=C(c1cccnc1)N1CC[C@H](OCC2CC2)[C@@H]1Cc1cccnc1 | -13.6
Cc1nn(C)cc1-c1ccnc(NCCN)n1 | 0.4357
Cn1ccc(C(=O)NCc2ccc(Cn3ccnc3)cc2)cc1=O | -4.475
CN1CCN(CC2CC2)C(=O)c2cnc(N3CCCCC3)nc21 | 8.561
Cc1nnc(CN2CCCCC2c2nc(-c3ccccc3)no2)s1 (centres undefined) | -13.6

Compound | Percent Effect [%]
Cc1nc(NC(=O)NC2CC(=O)N(C(C)C)C2)nn1C(C)C (centres undefined) | -10.65
COc1ncccc1C(=O)N1C[C@@H]2COC[C@]2(CN(C)C)C1.O=C(O)C(F)(F)F.O=C(O)C(F)(F)F | -15.94
Cc1nc(C)c(C(=O)N2CCc3ccc(F)cc3C2C)o1 (centres undefined) | 2.437
CC(C)OCCS(=O)(=O)N1CCN(Cc2ccco2)CC1 | -6.984
COC(=O)N1CCCC(C(=O)NCCc2c[nH]c3cc(C)ccc23)C1 (centres undefined) | 127.8
CCc1ccc(CN2CCN(c3ncc(Cl)cn3)CC2)nc1 | -9.614
CNC(=O)C1(c2cnccn2)CCCN1C(=O)c1ccccc1OC (centres undefined) | 2.763
CCCc1nc(NC2(COC)CCCC2)c2cnn(C)c2n1 | 85.47
CCn1c(C)nnc1CN(C)C1CCN(Cc2c(C)noc2C)C1 (centres undefined) | -8.892
CCC(CC)NC(=O)Cn1cc(-c2ccccc2)cn1 | 106.4
CN(C)CCn1c(=O)oc2ccc(NC(=O)CC(C)(C)C)cc21 | 14.89
CCCC(=O)N1CCN(CCN(C)C)c2nc(C)ccc2C1.O=C(O)C(F)(F)F.O=C(O)C(F)(F)F | -16.06
COc1c(C2CCCN2Cc2c(C)noc2C)c(C)nn1C (centres undefined) | -0.2322
CC(=O)N[C@@H]1CN(Cc2ccccc2-n2cccn2)C[C@H]1C(C)C | 1.725
COCCc1noc(CNC(C)(CO)C2CCCCC2)n1 (centres undefined) | 130.3
COc1ccc2nnc(CCC(=O)Nc3nc4c(s3)CCCCC4)n2n1 | 106.8
Cc1ccc(-c2ncc(C(=O)NCCS(N)(=O)=O)s2)c(C)c1 | -6.964
CC(C)NC(=O)NC[C@H]1OC[C@@H](NCc2ccncc2)[C@@H]1O | 2.532
CCOCCCNC(=O)Cc1cccs1 | 73.09
O=C(NCC1(c2ccc(F)cc2)CCC1)N1CCC2(CCOCC2)C1 | -1.308
Cc1cccnc1CN1CCOC(Cc2cccc3ccccc23)C1 (centres undefined) | -2.143
COc1ccc(S(=O)(=O)NCCC(O)c2cccs2)c(C)c1 (centres undefined) | -2.091
COc1ccc(F)cc1NC(=O)NCC1(CN2CCOCC2)CC1 | 21.38
